The structures appear in SMILES notation. Compounds without any hit were thinned out: in the full panel of roughly 79,000, 15% have a hit. Unmarked numbers belong to inactive results. Calls of active or inactive are those of the source. Cut-off read from the data, not from the text of the source: active = growth inhibition above about 70%; inactive = the rest.

The first assay in a line: NCI Yeast Anticancer Drug Screen. Data for the cln2 rad14 strain (AID 165).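 Note: 0% = growth equal to vehicle treated cultures.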 As to conditions: S. cerevisiae cln2 rad14 strain, at 50.0 µM (retest, dose inferred, filed as 5.0), active compounds read high. A digest of the protocol: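 Growth inhibition, relative to vehicle-treated controls, is the read-out. The test organism is a yeast strain with defined genetic alterations, cln2 rad14.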
Turning to `N#CSCCSCc1ccc(Cl)cc1`, the growth inhibition is 99% (active).

Consider `CN(/N=C\c1ccc(Cl)cc1)C(c1ccc(Cl)cc1)N(C)/N=C/c1ccc(Cl)cc1` (stereo not given), for which the growth inhibition is 67%.

As for `CC(C)(C)[Si](C)(C)OCC1OC(n2cc(I)c(N)nc2=O)C(O[Si](C)(C)C(C)(C)C)C1O[Si](C)(C)C(C)(C)C` (stereo not given), the growth inhibition is 51%.

Turning to `O=C1C(=O)c2cc(Br)cc([N+](=O)[O-])c2-c2ccc(Br)cc21`, the growth inhibition is 92% (active).

For the compound `C(=NCCc1ccccc1)c1ccccc1B1OB(c2ccccc2C=NCCc2ccccc2)OB(c2ccccc2C=NCCc2ccccc2)O1`, the growth inhibition was 98% (active).

Regarding `O=[N+]([O-])c1ccc(-c2ccccc2Cl)c([N+](=O)[O-])c1`, the growth inhibition is 83% (active).

Take `CC12CCC(=O)C=C1CCC1C2CCC2(C)C(c3cnc[nH]3)CCC12` (stereo not given): the growth inhibition is 43%.

In the case of `COc1cccc(C2CC(C)(O)Oc3cc4c(cc32)OCO4)c1` (stereo not given), the growth inhibition is 44%.

In the case of `N/C(=N\N=C\c1cc(I)cc(I)c1O)NO`, the growth inhibition was 89% (active).

Turning to `Cc1ccc2nn(-c3ccc(O)cc3)nc2c1`, the growth inhibition was 39%.

For `COC(=O)C1=C(NC(=O)Nc2ccc(Cl)cc2)OC(C)(C)C1c1ccc(Cl)cc1` (stereo not given), the growth inhibition was 87% (active).

As to `CCCC/C=C\CCCCCCCCCC1=C(O)C(=O)C=C(OC)C1=O`, the growth inhibition is 62%.

Consider `Cc1nn(C(=O)c2ccccc2O)c2c1C(c1ccco1)SC(N)=N2` (stereo not given), for which the growth inhibition is 52%.

For the compound `CC1=C(CO)C(=O)O[C@@H]([C@@H](C)[C@H]2CC[C@H]3[C@@H]4C[C@@H](O)C5=CC=CC(=O)[C@]5(C)[C@H]4CC[C@]23C)C1`, the growth inhibition was 47%.

Turning to `O=C(CNC(=O)Nc1ccc(NC(=O)NCC(=O)Nc2ccc(C3=NCCN3)cc2)cc1)Nc1ccc(C2=NCCN2)cc1`, the growth inhibition is 5%.

The same assay, now with this note: S. cerevisiae cln2 rad14 strain, at 50.0 µM, active compounds read high.
With `CCCCCCCCCCS(=O)(=O)Nc1ccc(C(=O)NN)cc1`, the growth inhibition is 91% (active).

As for `ON(C(=Nc1ccc(Cl)cc1)c1ccccc1)c1ccccc1`, the growth inhibition is 99.2% (active).

For `Cc1ccc(-c2c(N)[n+]([O-])c3ccccc3[n+]2[O-])cc1`, the growth inhibition was 98.3% (active).

Turning to `NC(=O)C12OC3CC(CC(C3)O1)O2`, the growth inhibition was 71.2% (active).

`C=C(C)[P+](C)(c1ccccc1)c1ccccc1`: the growth inhibition is 4.4%.

On to `CCC(C)SC1SCC2C(=O)N(C)C3(CC3C)C(=O)OCC(NC(=O)c3nc4ccccc4cc3O)C(=O)NC(C)C(=O)N(C)C1C(=O)N(C)C1(CC1C)C(=O)OCC(NC(=O)c1nc3ccccc3cc1O)C(=O)NC(C)C(=O)N2C` (stereo not given), for which the growth inhibition is 88.7% (active).

Regarding `COc1ccc2ccc(=O)oc2c1CC=C(C)C`, the growth inhibition was -9.6%.

Take `O=c1ccn(C2OC(COC(c3ccccc3)(c3ccccc3)c3ccccc3)C(O)C2O)c(=O)[nH]1` (stereo not given): the growth inhibition was 92.4% (active).

Turning to `O=C1C(=O)C(Cc2ccccc2)(c2ccccc2)C(=O)N1c1ccccc1` (stereo not given), the growth inhibition is -9.8%.

In the case of `CCC(O)C(O)(c1ccccc1)c1nc2ccccc2s1` (stereo not given), the growth inhibition was 2.2%.

Regarding `c1ccc(-n2ncc3ccc4cccn4c32)cc1`, the growth inhibition is 13.1%.

Consider `O=C(c1ccc([N+](=O)[O-])cc1)C(Br)C(Br)c1ccnc2ccccc12` (stereo not given), for which the growth inhibition is 96.7% (active).

`[Cl][Sn]1([Cl])[CH2]CC[CH2][Sn]([Cl])([Cl])[CH2]CC[CH2][Sn]([Cl])([Cl])[CH2]CC[CH2][Sn]([Cl])([Cl])[CH2]CC[CH2]1`: the growth inhibition was 69.6%.

Consider `Nc1ccc(O)c(=O)cc1`, for which the growth inhibition is 25.1%.

Regarding `CC(C)c1cc(C(=O)[O-])c(O)c(C(C)C)c1.CC(C)c1cc(C(=O)[O-])c(O)c(C(C)C)c1.CC(C)c1cc(C(=O)[O-])c(O)c(C(C)C)c1.CC(C)c1cc(C(=O)[O-])c(O)c(C(C)C)c1.CC(C)c1cc(C(=O)[O-])c(O)c(C(C)C)c1.CC(C)c1cc(C(=O)[O-])c(O)c(C(C)C)c1.[Cu+2].[Mn+2].[Mn+2]`, the growth inhibition was 50.7%.

As to `CC1=C(C(=O)Nc2cccc(C(F)(F)F)c2)C(c2ccccc2F)C(C(=O)Nc2cccc(C(F)(F)F)c2)=C(C)N1`, the growth inhibition is 85.7% (active).

In the case of `O=C(c1ccccc1)C(C(=O)c1ccccc1)c1ccc2ccccc2n1`, the growth inhibition is 9.75%.

In the case of `NC(=S)N1N=C2c3ccccc3CC[C@H]2[C@@H]1c1cccs1`, the growth inhibition was 43.1%.

As to `O=CC(O)CN1CCCC1` (stereo not given), the growth inhibition was 96.8% (active).

As for `CCCCCN(CCCCC)CC(C)(C)C(O)c1ccc(OC)c2ccccc12` (stereo not given), the growth inhibition was 86.9% (active).

Regarding `CSC(=S)n1nc(-c2cccs2)c(N=Nc2ccccc2)c1C(F)(F)F`, the growth inhibition is 65.3%.

As to `CC(O)C1CCCC[N+]1(C)C` (stereo not given), the growth inhibition was -7.6%.

Turning to `CCCCCCCCCCCC(=O)N(CCOC(=O)c1ccco1)CCOC(=O)c1ccco1`, the growth inhibition is 98.5% (active).

Turning to `CCOC(=O)NC(=S)Nc1ccsc1`, the growth inhibition was 56.8%.

Turning to `O=C(O)c1ccc(C(O)(c2ccccc2)c2ccccc2)cc1`, the growth inhibition is 82.3% (active).

Turning to `N#CSCCSCc1ccc(Cl)cc1`, the growth inhibition was 98.9% (active).

On to `CN(/N=C\c1ccc(Cl)cc1)C(c1ccc(Cl)cc1)N(C)/N=C/c1ccc(Cl)cc1` (stereo not given), for which the growth inhibition was 45.5%.

In the case of `CC(C)(C)[Si](C)(C)OCC1OC(n2cc(I)c(N)nc2=O)C(O[Si](C)(C)C(C)(C)C)C1O[Si](C)(C)C(C)(C)C` (stereo not given), the growth inhibition is 32.3%.

Regarding `O=C1C(=O)c2cc(Br)cc([N+](=O)[O-])c2-c2ccc(Br)cc21`, the growth inhibition is 96.6% (active).

Regarding `C(=NCCc1ccccc1)c1ccccc1B1OB(c2ccccc2C=NCCc2ccccc2)OB(c2ccccc2C=NCCc2ccccc2)O1`, the growth inhibition is 99.3% (active).

Turning to `O=[N+]([O-])c1ccc(-c2ccccc2Cl)c([N+](=O)[O-])c1`, the growth inhibition was 80.1% (active).

Turning to `CC12CCC(=O)C=C1CCC1C2CCC2(C)C(c3cnc[nH]3)CCC12` (stereo not given), the growth inhibition is 34.9%.

As to `COc1cccc(C2CC(C)(O)Oc3cc4c(cc32)OCO4)c1` (stereo not given), the growth inhibition was 54.6%.

Regarding `N/C(=N\N=C\c1cc(I)cc(I)c1O)NO`, the growth inhibition is 93.7% (active).

For the compound `Cc1ccc2nn(-c3ccc(O)cc3)nc2c1`, the growth inhibition was 29.3%.

On to `COC(=O)C1=C(NC(=O)Nc2ccc(Cl)cc2)OC(C)(C)C1c1ccc(Cl)cc1` (stereo not given), for which the growth inhibition is 94.8% (active).

Take `CCCC/C=C\CCCCCCCCCC1=C(O)C(=O)C=C(OC)C1=O`: the growth inhibition is 42.5%.

Turning to `Cc1nn(C(=O)c2ccccc2O)c2c1C(c1ccco1)SC(N)=N2` (stereo not given), the growth inhibition is 43.6%.

As to `CC1=C(CO)C(=O)O[C@@H]([C@@H](C)[C@H]2CC[C@H]3[C@@H]4C[C@@H](O)C5=CC=CC(=O)[C@]5(C)[C@H]4CC[C@]23C)C1`, the growth inhibition is 55.2%.

In the case of `O=C(CNC(=O)Nc1ccc(NC(=O)NCC(=O)Nc2ccc(C3=NCCN3)cc2)cc1)Nc1ccc(C2=NCCN2)cc1`, the growth inhibition was 30.7%.

For the origin of these results see PubChem BioAssay (NCI).
